According to PubChem BioAssay AID1159580 (chemical genetic matrix, 2015):
Several values for one entry are separate records, joined by “and”; a condition that tells them apart may be missing. Equal values may be shown once. Screen size: about 5,500 compounds; about 2,000 (36%) were called active. About 18% were inconclusive and are not listed. Rule as the data show it: active = normalized growth mostly below about 0.91 (no sharp cut-off); inconclusive = no clear call, values can overlap the other calls; inactive = mostly above about 0.92. This is one part of the list.

Experiment: chemical genetic growth profiling, strain panel (AID 1159580);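 also: tested at 20 µM; growth read once vehicle control cultures reached saturation at 30 °C; 1 = growth at the plate median or of vehicle wells; lower values mean less growth of the strain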
Conditions: S. cerevisiae deletion strains, growth OD

Measured: normalized growth

CC(C)NCC(O)c1ccc(O)c(O)c1 (stereo not given)
inactive: locus YAL013W, strain DEP1, hits give low values 1.01 | locus YAL021C, strain ccr4, hits give low values 0.994 | locus YAL026C, strain drs2, hits give low values 0.994 | locus YAL030W, strain snc1, hits give low values 0.996 | locus YAL040C, strain CLN3, hits give low values 1 and 1.06 | locus YBL061C, strain skt5, hits give low values 0.99 | locus YBR009C, strain hhf1, hits give low values 0.995 | locus YBR021W, strain FUR4, hits give low values 1.01 | locus YBR023C, strain chs3, hits give low values 0.982 | locus YBR171W, strain sec66, hits give low values 0.979 | locus YBR229C, strain ROT2, hits give low values 1.02 | locus YBR231C, strain swc5, hits give low values 0.997 | locus YBR279W, strain paf1, hits give low values 0.973 | locus YCL011C, strain gbp2, hits give low values 0.978 | locus YCL016C, strain dcc1, hits give low values 0.951 | locus YCL029C, strain bik1, hits give low values 1 | locus YCL061C, strain MRC1 (second series), hits give low values 0.995 and 0.99 | locus YCL061C, strain MRC1, hits give low values 0.985 | locus YCL069W, strain vba3, hits give low values 1 | locus YCR088W, strain abp1, hits give low values 0.99 | locus YDL005C, strain med2, hits give low values 0.997 | locus YDL035C, strain GPR1, hits give low values 1.02 | locus YDL040C, strain nat1, hits give low values 1.01 | locus YDL074C, strain BRE1, hits give low values 1.03 | locus YDL101C, strain DUN1, hits give low values 1.01 | locus YDL185W, strain tfp1, hits give low values 0.984 | locus YDL192W, strain arf1, hits give low values 1 | locus YDR001C, strain nth1, hits give low values 0.992 | locus YDR069C, strain doa4, hits give low values 1.02 | locus YDR101C, strain arx1, hits give low values 1.02 | locus YDR137W, strain rgp1, hits give low values 1 | locus YDR150W, strain NUM1, hits give low values 1.02 and 0.999 | locus YDR159W, strain sac3, hits give low values 1.01 | locus YDR162C, strain NBP2, hits give low values 1 | locus YDR195W, strain ref2 0.992 | locus YDR297W, strain sur2, hits give low values 0.99 | locus YDR318W, strain mcm21, hits give low values 0.996 | locus YDR334W, strain swr1, hits give low values 0.982 | locus YDR335W, strain msn5, hits give low values 0.992 | locus YDR363W, strain ESC2, hits give low values 1.02 and 0.978 | locus YDR388W, hits give low values 0.994 | locus YDR392W, strain spt3, hits give low values 0.912 | locus YDR502C, strain sam2, hits give low values 0.999 | locus YEL003W, strain gim4, hits give low values 1.01 | locus YEL037C, strain rad23, hits give low values 0.993 | locus YEL061C, strain CIN8 (second series), hits give low values 0.994 | locus YEL061C, strain CIN8, hits give low values 1.01 | locus YER002W, strain NOP16, hits give low values 0.997 and 0.956 | locus YER015W, strain faa2, hits give low values 0.995 | locus YER016W, strain bim1, hits give low values 1.01 | locus YER110C, hits give low values 0.997 | locus YER111C, strain swi4, hits give low values 0.985 | locus YER155C, strain BEM2 (second series), hits give low values 0.989 | locus YER155C, strain BEM2, hits give low values 1.01 | locus YER167W, strain BCK2, hits give low values 0.992 | locus YFR010W, strain ubp6, hits give low values 0.992 | locus YGL078C, strain dbp3, hits give low values 0.995 | locus YGL086W, strain mad1, hits give low values 0.994 | locus YGL167C, strain pmr1, hits give low values 0.989 | locus YGL173C, strain kem1, hits give low values 0.999 | locus YGL227W, strain vid30, hits give low values 0.99 | locus YGL240W, strain doc1, hits give low values 0.982 | locus YGL248W, strain PDE1, hits give low values 1.01 | locus YGL253W, strain hxk2, hits give low values 0.999 | locus YGR078C, strain PAC10, hits give low values 1.02 and 0.98 | locus YGR135W, strain pre9, hits give low values 0.993 | locus YGR229C, strain SMI1, hits give low values 1.01 | locus YGR252W, strain gcn5, hits give low values 0.936 | locus YHR013C, strain ard1, hits give low values 0.976 | locus YHR027C, strain rpn1, hits give low values 0.997 | locus YHR030C, strain SLT2, hits give low values 1.01 and 0.977 | locus YHR079C, strain IRE1 (second series), hits give low values 1 | locus YHR079C, strain IRE1, hits give low values 0.993 | locus YHR094C, strain hxt1, hits give low values 0.987 | locus YHR129C, strain ARP1, hits give low values 1.01 | locus YHR142W, strain chs7, hits give low values 0.965 | locus YHR200W, strain rpn10, hits give low values 1 | locus YIL066C, strain RNR3, hits give low values 1.01 | locus YIL073C, strain SPO22, hits give low values 1.05 | locus YIL125W, strain kgd1, hits give low values 0.99 | locus YIR030C, strain dcg1, hits give low values 1.01 | locus YJL092W, strain hpr5, hits give low values 0.985 | locus YJL095W, strain BCK1 (second series), hits give low values 0.995 | locus YJL095W, strain BCK1, hits give low values 1.03 and 0.991 | locus YJL115W, strain asf1, hits give low values 0.995 | locus YJL129C, strain trk1, hits give low values 0.979 | locus YJL134W, strain LCB3, hits give low values 1.02 | locus YJL154C, strain vps35, hits give low values 0.995 | locus YJL164C, strain tpk1, hits give low values 0.998 | locus YJL166W, strain qcr8, hits give low values 0.972 | locus YJL168C, strain set2, hits give low values 0.984 | locus YJL187C, strain SWE1 (second series), hits give low values 1.01 | locus YJL187C, strain SWE1, hits give low values 1 | locus YJR043C, strain POL32, hits give low values 1.01 | locus YJR066W, strain TOR1, hits give low values 0.944
